# Screening results deposited in PubChem BioAssay by National Center for Advancing Translational Sciences (NCATS).
# Sampled rows, rich in hits. Any-hit rate of the full collection: about 7.3%.
# HCV inhibitor: qHTS Assay for Inhibitors of Hepatitis C Virus (HCV); Potency, µM (series often up to 41.8 µM), most hits filed as inhibitors; 340,000 compounds, 3.4% hits; AID 651820, 2012; Huh7.5.1 HCVcc-Cre infection, luciferase reporter, 44 h
#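 After 44 h co-culture of compound, cells and HCVcc-Cre (~0.5 moi), substrate is added for 15 min at room temperature and luciferase measured over 15 sec. Cells were seeded at 1,000/well and pre-cultured 4 h.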
# AmpC inh no detg: qHTS Inhibitors of AmpC Beta-Lactamase (assay without detergent) | P00811 | AmpC nitrocefin hydrolysis, absorbance 480 nm, 0.0001% Triton | Potency, µM (top dose mostly 57.1 µM), most hits filed as inhibitors | 330,000 compounds, 0.52% hits; also: nearly all actives have a fitted effect of over 20% in size
# Target sequence (P00811 whole entry, looked up): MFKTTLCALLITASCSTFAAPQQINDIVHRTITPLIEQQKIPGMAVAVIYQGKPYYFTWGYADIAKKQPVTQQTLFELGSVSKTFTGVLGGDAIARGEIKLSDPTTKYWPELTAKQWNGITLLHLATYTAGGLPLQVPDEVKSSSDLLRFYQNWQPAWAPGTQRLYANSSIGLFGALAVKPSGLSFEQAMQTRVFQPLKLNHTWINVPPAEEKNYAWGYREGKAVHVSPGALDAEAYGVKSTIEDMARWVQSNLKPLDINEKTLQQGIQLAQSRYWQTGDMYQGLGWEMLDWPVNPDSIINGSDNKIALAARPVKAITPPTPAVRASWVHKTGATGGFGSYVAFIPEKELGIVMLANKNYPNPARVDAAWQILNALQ
#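 20 mM phosphate pH 7.0 + 0.01% (detergent screen) or 0.0001% Triton X-100; 5.3 nM AmpC reagent; cpd preinc 15 min RT; nitrocefin (800 uM stock) to start; A480 q20 s × 4 min; Activity was normalised to no-enzyme and no-compound control wells.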
# FMDV inh: High Throughput Screening for Foot and Mouth Disease Virus Antivirals; FMDV antiviral cell-based qHTS; Potency, µM (titrated, usually from 57.9 µM), actives largely listed as inhibitors; 410,000 compounds, 1.2% hits; AID 1159524, 2015; calls by dose curve; tested in HEK293T cells; also: read-out not given here; nearly all actives have a fitted effect of over 45% in size
# AmpC inh detg: qHTS Inhibitors of AmpC Beta-Lactamase (assay with detergent). P00811. AmpC hydrolysis of nitrocefin, absorbance 480 nm, 0.01% Triton. Potency, µM (series often up to 114 µM), actives largely listed as inhibitors. 370,000 compounds, 0.041% hits. AID 485294, 2010; also: nearly all actives have a fitted effect of over 25% in size
#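 20 mM phosphate pH 7.0 + 0.01% (detergent screen) or 0.0001% Triton X-100; 5.3 nM AmpC reagent; cpd preinc 15 min RT; nitrocefin (800 uM stock) to start; A480 q20 s × 4 min; Activity was normalised to no-enzyme and no-compound control wells.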
# HCMV inh: qHTS Assay for inhibitors of the human cytomegalovirus (HCMV) | HFF cells, HCMV-luciferase reporter, 72 h; stronger effect = lower value | activity change, negative = inhibition, % at 57.5 µM | 410,000 compounds, 4.5% hits | AID 1259415, 2018; in the data active = activity change below about -60%; inconclusive = no clear call, values can overlap the other calls; inactive = above about -39%
#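 Two compound doses tested in HFFs infected with HCMV-luciferase, MOI 1 PFU/cell, 72 h at 37C. Lysate luminescence read with OneGlo; data normalized against buffer-only and 10uM Salinomycin inhibitor controls.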
# Numbers stand for hits; . = inactive; ? = inconclusive; / = not tested or not shown; ! = not confirmed by another sample. Unless noted, calls follow the shape of the dose curve; as a rule, active = well fitted curve in the direction sought with a large enough effect; inconclusive = small, poorly fitted or top-dose-only effect, or another doubt; inactive = no such curve, though single readings can be large; an effect the other way counts as inactive or inconclusive.
SMILES,HCV inhibitor,AmpC inh no detg,FMDV inh,AmpC inh detg,HCMV inh
Cc1nn(-c2ccccc2)c2nc(-c3cccs3)cc(C(=O)NN)c12,?,.,.,.,?
COc1ccccc1Oc1ccc(-c2cnc3ccccc3n2)cc1[N+](=O)[O-],?,.,.,.,-87.5
CCN1C(C(=O)c2ccccc2)=C(OC(=O)C(C)C)c2ccccc2S1(=O)=O,/,/,.,.,.
COc1ccc(-c2cc(C(F)(F)F)nc(NC3CCCC3)n2)cc1OC,2.24µM,.,.,.,.
CCOC(=O)CSc1nc2ccc(N3CCOCC3)cc2c(=O)n1Cc1ccccc1,2.8µM,.,.,.,.
CCOc1ccc(CCNC(=O)c2cn(C)c3ccc(S(=O)(=O)N4CCCCCC4)cc3c2=O)cc1OCC,/,/,.,.,.
CCOC(=O)c1cccc(NC(=O)c2cc(CN3CCOCC3)on2)c1,/,/,.,.,.
COc1cc2c(cc1OC)CN(C1CCCN(Cc3cc(Cl)ccc3O)C1)CC2 (stereo unspecified),.,.,?,.,.
CCN(CC)C(=O)Cn1c(=O)n(Cc2ccc(C(=O)NCCc3ccc(OC)c(OC)c3)cc2)c(=O)c2ccccc21,/,/,.,.,.
Cc1nc2c(cc1C(=O)N/N=C/c1ccc(O)c(O)c1)c(=O)n(C)c(=O)n2C,?,.,.,.,-74.3
Cc1cc(N2CCN(C)CC2)nc2ccc(NC(=S)N3CCN(c4ccc(Cl)cc4)CC3)cc12,?,.,.,.,?
Cn1c(=O)c2c(SCC(N)=O)nc(CC(C)(C)C)nc2n(C)c1=O,?,6.31µM,.,?,.
Cc1cc(C)c(NC(=O)CN(C)CC(=O)Nc2cccc(S(=O)(=O)N(C)c3ccccc3)c2)c(C)c1,10µM,.,?,/,?
Cc1sc(NC(=O)c2ccccc2)c(C#N)c1-c1ccccc1,?,25.1µM,.,.,.
Cc1cc(C)nc(/N=C2\NC(=O)CC(C(=O)O)N2c2ccc(Cl)cc2)n1 (stereo unspecified),.,8.9µM,.,?,.
C[C@]12c3[nH]c4ccc(Cl)cc4c3CCN1C(=O)[C@@H](CC(=O)NCCC1=CCCCC1)C[C@@H]2C(=O)N1CCCCC1,.,.,.,/,.
COc1cc2c(c(OC)c1OC)-c1ccc(SC)c(=O)cc1C(N)CC2 (stereo unspecified),.,/,.,/,-88.1
CCN(CC)CCNC(=O)C(Cl)=C1C(Cl)=C(Cl)C(Cl)=C1Cl,?,/,22µM,/,-76
COC(=O)c1cc(NC(=O)c2cc(-c3ccc(OC)cc3)oc2C(F)(F)F)ccc1N1CCOCC1,7.08µM,.,.,.,.
Cc1ccc(N2C(=O)c3ccccc3C2Nc2ccc(S(=O)(=O)N3CCCCC3)cc2)nc1 (stereo unspecified),?,.,.,?,.
CC(C)C(NC(=O)CN(c1ccc2c(c1)OCCO2)S(=O)(=O)c1ccccc1)C(C)C,.,/,.,/,-61
CCc1ccc(OCCCSc2nc(-c3ccc(C(C)(C)C)cc3)nc3cc(=O)[nH]n23)cc1,/,/,.,?,-83.9
CC(=O)N(/N=C1\Sc2ccccc2C1=O)c1ccccc1C,?,.,.,.,.
COc1cc2cc(Br)cc(Br)c2nc1C,11µM,.,.,.,.
CCOC(=O)NC1CCc2cc(OC)c(OC)c(OC)c2-c2ccc(OC)c(=O)cc21 (stereo unspecified),.,/,.,/,-79
SMILES,HCV inhibitor,AmpC inh no detg,FMDV inh,AmpC inh detg,HCMV inh
COc1ccc(CCNC(=O)COC(=O)Cn2cnc3c2c(=O)n(C)c(=O)n3C)cc1,.,.,.,.,.
CCCC/C=C1/CCC(CN(C)C)C1=O (stereo unspecified),?,/,28µM,/,/
CCOC(=O)Cn1c(=O)n(Cc2ccc(C)cc2)c(=O)c2cccnc21,0.794µM,.,.,.,.
CC(C)C[C@H](N)c1nnc(S(=O)(=O)Cc2cccc(F)c2)o1,?,4.5µM,.,3.5µM,.
Cc1cccc(C)c1NC(=O)CSc1nc2ncccc2o1,/,/,.,.,.
CCOC(=O)C(C)NC(=O)C1CCN(c2ncnc3c2nc2n3CCCCC2)CC1 (stereo unspecified),/,/,.,.,-85
Cc1nn(CC(=O)N2CCN(c3cccc(C(F)(F)F)c3)CC2)c(=O)c2cccn12,.,.,.,.,-67!
COc1ccc(C(C(=O)NC(C)(C)C)n2c(=O)c(-c3cc4ccccc4[nH]3)nc3ccccc32)cc1 (stereo unspecified),/,/,.,/,.
CCCN1CCN(CCCNC(=S)Nc2ccc3nc(N4CCN(CC)CC4)cc(C)c3c2)CC1,?,.,.,.,?
Cc1nc(N2CCN(C)CC2)c2cc(-c3ccccc3)sc2n1,.,.,.,.,.
O=C(Nc1ccccc1)N(Cc1cccs1)c1ccc(F)cc1,/,/,.,.,.
CC(C)(C)C1CCC(OC(=O)C[N+]2(C)CCCCC2)CC1 (stereo unspecified),.,.,.,.,-62
CCOC(=O)c1cc(S(=O)(=O)N2CCN(c3ccc(OC)cc3)CC2)[nH]n1,/,/,.,.,-112.3
Cc1cc(C)c(S(=O)(=O)N2CCCCC2)cc1N(C)S(=O)(=O)c1ccc(Cl)cc1,32µM,.,.,.,?
CCOc1ccc(C=NNc2ccc(S(=O)(=O)Nc3ccccc3C(=O)O)cc2[N+](=O)[O-])cc1,.,28µM,.,/,.
C/C(=N\NC(=O)c1ccc(Cn2cc(Br)cn2)o1)c1cccc(NC(=O)C(C)(C)C)c1,.,.,.,.,?
CCCCN(C(=O)CCC(=O)Nc1cc(C)on1)C(C(=O)NC(C)(C)C)c1ccccc1Cl (stereo unspecified),.,.,.,.,.
CCn1nc(NC(=O)c2ccccc2)c2cc3cccc(C)c3nc21,25µM,.,.,.,.
COc1ccc(-c2sc3cc(OC)c(OC)cc3c2C#CC2(O)CCCCC2)cc1,16µM,.,.,.,.
O=C(NCc1ccc2c(c1)OCO2)[C@@H]1[C@@H](CO)[C@@H]2Cn3c(cccc3=O)[C@H]1N2Cc1cccnc1,/,/,/,/,.
O=C(CCl)N(c1ccccc1)C1CCCCC1,4µM,.,?,.,-113
CC(=O)Nc1ccc(C(=O)N2CCCC(c3nc(SCc4ccccn4)ncc3C)C2)cc1 (stereo unspecified),/,/,.,/,/
COc1ccc(Cn2c(C(=O)O)c(CNCc3ccc(C)o3)c3ccc(C)cc32)cc1,/,/,.,.,.
CCOC(=O)N1CCc2c(sc(NC(=O)C3COc4ccccc4O3)c2C(N)=O)C1 (stereo unspecified),16µM,.,40µM,.,-97
NCCn1cc(-c2cc(Cl)c(N)c(Cl)c2)ncc1=O,/,/,/,/,.
CC(=O)Nc1ccc(Oc2nc(-c3ccccn3)nc3ccccc23)cc1,?,.,?,.,-102
O=C(COC(=O)Cc1ccc(Cl)c(Cl)c1)Nc1ccc2[nH]c(=O)[nH]c2c1,.,.,.,.,.
N#CCSc1nc2ccccc2c2nc3ccccc3n12,?,.,?,.,-103
CCOc1ccc2c(c1)c(=O)c(C(=O)c1ccccc1)cn2Cc1ccccc1,/,/,.,.,.
